A selection: hits, their analogues and other compounds. The true share with any hit is near 5.4%.
VP16 counter: Gal4-VP16 reporter inhibition counter-screen; 3.5% of 310,000 active; Potency, µM (highest dose often 53.6 µM), for inactives: at the top dose activity, negative = inhibition, usual class: inhibitors; Drosophila S2 Gal4-VP16 UAS-luciferase, luminescence, 20 h;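 note: Gal4-VP16 expression switched on by copper sulfate through the metallothionein promoter; potency is the fitted concentration of half-maximal effect; % is set by controls: 0 for no effect and ±100 for the full control effect; nearly all actives have a fitted effect of over 50% in size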
p53 reactivation: mutant p53 re-activation in reporter cells | H1299 p53-A138V BP100-luciferase reporter, luminescence, 24 h | Potency, µM (series often up to 92.2 µM), inactives show at the highest dose activity change, positive = activation, hits mostly activators | 0.063% of 320,000 active; note: potency is the fitted concentration of half-maximal effect; % of control where 0% means no effect; nearly all actives have a fitted effect of over 45% in size
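p53-null H1299 cells stably carrying temperature-sensitive p53-A138V and a BP100-luciferase reporter were pinned with compounds (4-point, 1:5 series) and held 24 hrs at 37 deg C. Luminescence was read 10 min after detection reagent.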
Six1-Eya2 inh: inhibitors of human Six1/Eya2 interaction; Q15475+O00167; AlphaScreen GST-Six1/His-Eya2 binding, biochemical; active compounds read low; activity change, % (test concentration not listed); 0.56% of 360,000 active; AID 651725; in the data active = activity change below about -65%; inconclusive = mostly about -30% to -63%; note: % is set by controls: 0 for no effect and ±100 for the full control effect
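Homogeneous AlphaScreen proximity assay pairing GST-Six1 with His-tagged Eya2 (added as 5X mix: 250 nM and 500 nM) in 50 mM Tris pH 8.0, 300 mM NaCl, 1 mM TCEP. Glutathione donor and nickel acceptor beads; 1 h, 37 °C, dark.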
CtBP-E1A blk: blocks the CtBP interaction with E1A | AlphaScreen GST-E1A/His-CtBP binding, 1536-well; active compounds read low | activity change, % (concentration not given with the values) | 0.49% of 340,000 active; in the data active = activity change below about -65%; inconclusive = mostly about -30% to -63%; note: % is set by controls: 0 for no effect and ±100 for the full control effect
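AlphaScreen with 125 nM GST-E1A and 125 nM His-CtBP (5X stocks) in Tris pH 8.0, 300 mM NaCl, BSA, Tween 20, TCEP. Compounds preincubated 2 h at 37 deg C, then glutathione donor/nickel acceptor beads added for 1 h at 37 deg C in dark.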
RORg inh: ROR gamma (mouse) transcription inhibition; P51450; Drosophila S2 Gal4-RORgamma UAS-luciferase reporter, 20 h; Potency, µM (doses to about 53.6 µM), for inactives: at the highest dose activity change, negative = inhibition, most hits filed as inhibitors; 5.4% of 310,000 active; AID 2551; note: potency is the fitted concentration of half-maximal effect; % is set by controls: 0 for no effect and ±100 for the full control effect; nearly all actives have a fitted effect of over 60% in size
Target sequence (P51450 whole entry, looked up, the tested form may be a part): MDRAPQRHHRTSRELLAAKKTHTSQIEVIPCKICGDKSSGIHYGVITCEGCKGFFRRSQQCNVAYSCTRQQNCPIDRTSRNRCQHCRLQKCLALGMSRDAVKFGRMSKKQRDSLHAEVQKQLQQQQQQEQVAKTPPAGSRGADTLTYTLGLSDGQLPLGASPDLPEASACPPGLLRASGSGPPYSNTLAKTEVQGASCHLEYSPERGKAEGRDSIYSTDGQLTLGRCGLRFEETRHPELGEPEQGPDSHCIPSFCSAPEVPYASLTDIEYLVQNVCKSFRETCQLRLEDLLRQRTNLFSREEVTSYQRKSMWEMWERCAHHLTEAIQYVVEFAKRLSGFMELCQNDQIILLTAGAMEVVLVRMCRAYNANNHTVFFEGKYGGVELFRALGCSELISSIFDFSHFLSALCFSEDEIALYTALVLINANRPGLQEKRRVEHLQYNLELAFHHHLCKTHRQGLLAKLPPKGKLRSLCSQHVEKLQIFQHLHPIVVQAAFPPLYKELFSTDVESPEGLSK
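Schneider cells (Drosophila), stable Gal4 DBD–ROR gamma + UAS-luc; 1 hr cmpd preincubation; Cu2+ induction 700 uM final; 20 hr ambient; luminescence.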
Numbers without * were called inactive; ? = inconclusive; · = no result given; ! = not confirmed by another sample; [ ] = remark or other dose. Unless noted, calls come from the whole dose curve; as a rule, active = well fitted curve in the direction sought with a large enough effect; inconclusive = small, poorly fitted or top-dose-only effect, or another doubt; inactive = no such curve, though single readings can be large; an effect the other way counts as inactive or inconclusive.

SMILES	VP16 counter	p53 reactivation	Six1-Eya2 inh	CtBP-E1A blk	RORg inh
C/C(=N\NC(N)=S)c1ccccc1	15%	7%	-3	-4	14%
CC(=O)[C@]1(O)Cc2c(O)c3c(c(O)c2[C@@H](O[C@H]2C[C@H](N)[C@H](O)[C@H](C)O2)C1)C(=O)c1ccccc1C3=O	-68%	·	-22	-29	?
O=C(Nc1ccc(Cl)cc1)c1cc2c(cc1O)[nH]c1ccccc12	18µM*	7%	-2	11	-35%
CCOC(=O)CSc1nnc2c3ccccc3n(CC)c2n1	0%	·	1	-3	36%
C[C@H](NC(=O)c1nc[nH]c1C(=O)NC(c1ccccc1)c1ccccc1)C(=O)OCc1ccccc1	35µM*	0%	-10	-25	?
Cc1cccc(C(=O)NC(=S)Nc2ccccc2C(F)(F)F)c1	5.6µM*	?	-13	-7	4.5µM*
CC1(C(=O)O)CCC(C(N)=O)C1(C)C (stereo not drawn)	-17%	4%	1	5	2%
O=C(NC1CCCCCCC1)c1cc(COc2ccc3ncccc3c2)on1	4µM*	0%	-5	-4	?
O=C(N/N=C/c1c(O)n(Cc2ccccc2)c(=O)c2ccccc12)c1cccnc1	-1%	2%	-15	-1	11µM*
CCOc1ccc(NC(=S)NCCN2CCN(Cc3ccccc3)CC2)cc1	?	12%	-1	2	11µM*
O=C(CSCC(=O)NN=Cc1ccccc1O)NN=Cc1ccccc1O	·	·	-83*	-4	·
O=C1NCCN(CC2CCN(CCc3ccccc3)CC2)C1=O	·	·	9	-5	·
CC(C)(C)OC(=O)CNC(=O)c1nc[nH]c1C(=O)N1CCN(c2ccccc2)CC1	-24%	·	-1	1	13µM*
COC(=O)CSc1ncnc2c1cnn2Cc1ccccc1	-28%	15%	9	7	10µM*
CCCOc1ncnc2c1[nH]c1ccc(OC)cc12	-10%	8%	0	·	-12%
COc1cc2ccccc2cc1C(=O)Nc1ccc(N2CCN(C)CC2)cc1	-2%	20µM*	-28	-20	-14%
COCCn1c(C)cc(C(=O)Cn2nc(C(=O)O)c3ccccc3c2=O)c1C	?	-5%	-13	·	5.6µM*
CCOc1ccc(CC(=O)NNC(=S)NC)cc1	-1%	1%	3	-1	-37%
O=C(N/N=C/c1cn(Cc2ccccc2)c2ccccc12)c1cccnc1	8.9µM*	0%	-3	3	7.1µM*
COc1ccc(C)cc1NC(=O)CSc1nnc(COc2ccccc2)n1Cc1ccco1	?	3%	-12	-1	-108%
CC1=Nc2cccc3cccc(c23)N1	-20%	-7%	-30	?	13µM*
CC1(C)CC(=O)C2=C(C1)NC(=S)C(C#N)C21CCCCC1 (stereo not drawn)	11%	-3%	-4	-2	10µM*
CN(C)c1ccc(C=c2c3cc(O)ccc3n3c2cc(-c2ccccc2)[n+]3C)cc1	·	·	-74*	12	·
CC(CCc1ccccc1)NC(=O)C(Cc1ccccc1)NC(N)=O (stereo not drawn)	4%	-1%	-5	0	-2%
Cc1cc2c(sc3c(C)ccc(C)c32)c(C)n1	-6%	5%	-2	-4	18µM*
SMILES	VP16 counter	p53 reactivation	Six1-Eya2 inh	CtBP-E1A blk	RORg inh
O=C1NN(c2ccc(Cl)c(Cl)c2)C(=O)/C1=C/c1ccc(-c2ccccc2C(=O)O)o1	-6%	-4%	?	-72*	-2%
COc1cccc(/C=N/NC(=O)c2cccc(N3CCCC3=O)c2)c1	-2%	?	-3	1	20%
Cc1cccc2cc(/C=N/NC(=O)c3ccccc3O)c(Cl)nc12	?	0%	-3	-2	10µM*
CCCCNC(=S)N(Cc1c(C)noc1C)c1ccccc1	-4%	17%	16	18	-1%
CNC(=O)C[C@@H]1C(=O)N(c2ccc(Br)cc2)CC1(C)C	·	·	11	-1	·
COC(=O)c1nc(-c2ccccc2)nc(-c2ccccc2)c1C(=O)OC	·	·	5	-15	·
N#CC1=C(c2ccccc2)/C(=C/c2ccccc2)OC1=O	2.2µM*	5%	3	5	3.5µM*
Cc1nc2cc(NS(=O)(=O)c3c(C)c(C)cc(C)c3C)ccc2s1	11µM*	-5%	-2	-4	?
CC(NC(=S)Nc1cccc(C(F)(F)F)c1)C(C)(C)C (stereo not drawn)	10µM*	-2%	8	0	3.2µM*
COc1ccc2oc(=O)c(C(=O)N3CCN(C(=O)c4ccco4)CC3)cc2c1	-4%	-1%	0	-7	10%
CNC(=S)NCCCCc1cnc[nH]1	4%	·	·	·	7%
CCN1CCN(C2=C(NS(=O)(=O)c3ccc(C)cc3)C(=O)c3ccccc3C2=O)CC1	-18%	24%	-18	-16	?
CCOC(=O)C1CCN(S(=O)(=O)c2cccc(-c3cn4cc(C)ccc4n3)c2)CC1	18µM*	11%	-3	0	-19%
CSc1ccc(CN2CCC2(C)C(=O)NC2CCN(Cc3ccccc3)CC2)cc1 (stereo not drawn)	·	·	-15	-10	·
CCCNC(=S)N1CCC(NC(=O)C2CCCCC2)CC1	1%	-1%	-1	-2	6%
CCOc1ccc(NC(=S)NC(=O)c2c(Cl)c(C)nn2C)c([N+](=O)[O-])c1	?	22%	-1	6	10µM*
Cc1cccc(C)c1NC1=NC(=S)N(c2ccc(C(=O)O)cc2)C12CCCCC2	2%	3%	5	-1	20%
FC(F)(F)c1ccncc1-c1nnnn1-c1ccc(Cl)cc1	-8%	6%	6	2	13%
CCC(C)NC(=S)NNC(=O)c1ccncc1 (stereo not drawn)	13µM*	0%	4	-6	3.2µM*
CCOC(=O)c1c(NC(=O)CNCC(O)CO)sc(C)c1C (stereo not drawn)	8%	-1%	1	-1	-2%
CCCCCn1c(=O)c(-c2nc3ccccc3[nH]2)c(O)c2ccccc21	7.9µM*	3%	2	8	1.6µM*
CC(C)Cn1c(C23CC4CC(CC(C4)C2)C3)n[nH]c1=S	3.2µM*	·	-7	0	3.2µM*
CCOC(=O)c1c(C)oc2c1c1c(c3ccccc32)OCN(Cc2cccnc2)C1	7.9µM*	?	-7	-8	1.8µM*
COc1cc2c3nnc(-c4ccc(F)cc4)c-3cn(Cc3ccccc3)c2cc1OC	7.1µM*	?	-6	-3	11µM*
CN(C)c1ccc(C(=C2C=CC(=[N+](C)C)C=C2)c2ccc(N(C)C)cc2)cc1	1.6µM*!	·	·	·	1.1µM*
Cn1c(=O)c(C#N)c(-c2ccc(F)cc2)c2cc(C(=O)c3cc(Cl)cc(Cl)c3O)cnc21	18µM*	5%	-5	?	-73%

Screens from PubChem BioAssay.
